From PubChem BioAssay
Ecoli rRNA inh: inhibitors of bacterial rRNA selective over humanized ribosomes; E. coli WT GFP vs humanized-ribosome RFP mutants, fluorescence, 24 h; hits give low values; DMSO median 0, no signal -100; GFP signal change (wild-type ribosome), % (concentration not given with the values); hit rate 1.6% among 350,000; AID 720706;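 active = significant combined selectivity score with lowered wild-type GFP, culture density cut under 30%, mutant RFP and density less affected; inactive = any of these conditions unmet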
MLL AF4-AF9 inh: blocks AF4 peptide binding to human AF9. P42568. AlphaScreen, biotin-AF4 peptide binding to FLAG-AF9. inhibition, % at 10 µM. hit rate 0.47% among 350,000. AID 651704;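 active = every replicate reaching a set inhibition limit, whatever the replicate mean, cut at about 25% in these data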;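 also: 0% = plate neutral control median and 100% = total signal loss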
Target sequence (P42568 whole entry, looked up): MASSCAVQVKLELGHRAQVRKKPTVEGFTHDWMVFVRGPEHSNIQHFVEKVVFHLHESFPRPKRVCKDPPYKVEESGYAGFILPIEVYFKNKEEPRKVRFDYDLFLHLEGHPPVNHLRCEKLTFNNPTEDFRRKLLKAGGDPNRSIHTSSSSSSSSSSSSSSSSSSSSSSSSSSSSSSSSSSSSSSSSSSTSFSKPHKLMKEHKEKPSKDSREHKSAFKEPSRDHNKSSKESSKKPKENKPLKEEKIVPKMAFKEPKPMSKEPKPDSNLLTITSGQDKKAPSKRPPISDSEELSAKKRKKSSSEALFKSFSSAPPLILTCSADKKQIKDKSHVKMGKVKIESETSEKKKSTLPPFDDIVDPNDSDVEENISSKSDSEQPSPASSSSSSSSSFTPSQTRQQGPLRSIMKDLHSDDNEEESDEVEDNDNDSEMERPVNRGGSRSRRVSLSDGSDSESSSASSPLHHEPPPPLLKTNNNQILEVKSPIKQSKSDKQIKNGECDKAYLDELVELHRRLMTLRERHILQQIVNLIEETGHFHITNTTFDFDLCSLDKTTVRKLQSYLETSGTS
Wnt bcat act: activates Wnt/beta-catenin signaling in a reporter cell assay | activator, plate reader | activation, % at 9.35 µM | hit rate 1.2% among 300,000 | AID 743398; in the data active = activation above about 30%, passing the limit was not always enough;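 also: 0% = neutral control wells and 100% = positive control wells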
MITF act: activators of MITF-driven TRPM1 promoter activity in SK-MEL-5 cells; AID 588334; hit rate 0.75% among 300,000; SK-MEL-5 TRPM1-promoter luciferase, 24 h; % of positive control, neutral wells = 0; activation, % at 12.5 µM;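 active = mean activation of at least 80% with every replicate also reaching 80%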;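 also: 0% = neutral control wells and 100% = parthenolide positive control wells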
esBAF inh: SWI/SNF esBAF complex inhibition. mouse ES cells, Bmi1-luciferase knock-in reporter, 24 h; 100% = twice the neutral-well signal. reporter increase, % at 12.5 µM. hit rate 2% among 350,000; in the data active = activation above about 40%;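 also: 0% = median of the plate's neutral control wells and 100% = double that signal; a rise in the Bmi1 reporter signal indicates esBAF inhibition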
An asterisk follows results filed as active. Most compounds without a hit are left out; they make up all but 3.7% or so of the library.

How did CN(C)c1ccc(/C=C2\CCCc3c2nc2ccccc2c3C(=O)O)cc1 do in these assays?
Ecoli rRNA inh: -44.3; MLL AF4-AF9 inh: 1.9; Wnt bcat act: 17.9; MITF act: 70.2; esBAF inh: 58.8*

What do the screens show for `CC(=O)Nc1ccc(-c2csc(NCc3ccco3)n2)cc1`?
MITF act: 123.4*

Results for Cc1ccc(S(=O)(=O)NCC(=O)N/N=C/c2ccccc2O)cc1 ?
Ecoli rRNA inh: -30.6*; MLL AF4-AF9 inh: -1.0; Wnt bcat act: -2.1; MITF act: -18.8; esBAF inh: 1.0

How did CC(=O)c1ccc2noc(-c3ccccc3)c2c1 do in these assays?
Ecoli rRNA inh: -7.0; MLL AF4-AF9 inh: 17.4; Wnt bcat act: 6.6; MITF act: 18.7; esBAF inh: 0.1

Results for Cc1cc(CNC(=O)COc2ccc(C)c(C)c2)c2ccccc2n1 ?
Ecoli rRNA inh: -24.9*; MLL AF4-AF9 inh: -3.0; Wnt bcat act: -0.1; MITF act: -4.2; esBAF inh: -5.7

Results for O=C(NNC(=O)c1ccc2ccccc2c1O)c1ccccc1Cl ?
MITF act: 7.1

Results for CCOc1ccc(CNc2nc3ccccc3n2C)cc1 ?
Ecoli rRNA inh: -13.0; MLL AF4-AF9 inh: -4.6; Wnt bcat act: 14.8; MITF act: 33.4; esBAF inh: 15.1

How did CCC(=O)N1CC2(CN(Cc3ccc(Cl)cc3)C2)c2c(n(C)c3cc(OC)ccc23)[C@H]1CO do in these assays?
Ecoli rRNA inh: -55.0; MLL AF4-AF9 inh: 28.9*

How did CCOc1ccc(-c2nnc(-c3cccs3)o2)cc1 do in these assays?
Wnt bcat act: 31.3*; MITF act: 19.1; esBAF inh: -43.2

What do the screens show for `Cc1ccc(C(=O)N2CCN(c3ncnc4c(C)csc34)CC2)cc1`?
Ecoli rRNA inh: -17.4; MLL AF4-AF9 inh: -0.1; Wnt bcat act: 0.3; esBAF inh: -6.5

How did CCOc1ccccc1-c1nc(-c2ccc(C)nc2OC)no1 do in these assays?
Wnt bcat act: 51.4*; esBAF inh: 69.2*

What do the screens show for `O=C(NCCCN1CCOCC1)C1CCC(=O)N1CCc1ccccc1` (stereo not drawn)?
Ecoli rRNA inh: 11.7; MLL AF4-AF9 inh: 5.9; Wnt bcat act: 1.0; esBAF inh: 1.0

How did Cc1nn(-c2ccccc2)c(/N=C/c2ccccc2O)c1-c1ccccc1 do in these assays?
Wnt bcat act: 129.0*; MITF act: 55.9

Results for CN(C)C(=O)c1cccc(-c2ccc3c(c2)[C@@H]2[C@@H](CCN2C(=O)Nc2cccc(F)c2)[C@H](CO)N3C)c1 ?
Ecoli rRNA inh: -9.1; esBAF inh: 6.2

How did Cc1nc(SCc2nc3ccccc3[nH]2)c2oc3cc([N+](=O)[O-])ccc3c2n1 do in these assays?
Ecoli rRNA inh: -0.4; Wnt bcat act: -0.5; MITF act: -23.0; esBAF inh: 49.0*

How did Oc1ccc(C2CNCc3sccc32)cc1O (stereo not drawn) do in these assays?
MLL AF4-AF9 inh: 2.0; Wnt bcat act: -1.2; MITF act: 1.0; esBAF inh: -4.4

How did CCOC(=O)N/N=C/c1ccccc1OCc1ccc(Cl)cc1 do in these assays?
Ecoli rRNA inh: -25.1*; MLL AF4-AF9 inh: 11.5; MITF act: 33.4

What do the screens show for `C[C@H](CO)N1C[C@H](C)[C@H](CN(C)S(=O)(=O)c2cn(C)cn2)OCCCC[C@H](C)Oc2ccc(NC(=O)Nc3ccc4c(c3)OCO4)cc2C1=O`?
Ecoli rRNA inh: -1.0; MLL AF4-AF9 inh: 1.9; esBAF inh: 4.6

How did CCn1c(C)csc1=NC(=O)c1ccccc1 do in these assays?
Wnt bcat act: 19.6; MITF act: -0.2; esBAF inh: 1.5

What do the screens show for `COc1ccc(/C=N/Nc2nc(C)nc(N)n2)cc1`?
Ecoli rRNA inh: -3.0; MLL AF4-AF9 inh: 2.4; Wnt bcat act: 6.0; MITF act: 31.7; esBAF inh: 54.9*

How did CN(c1ccccc1)S(=O)(=O)c1ccc(NC(=O)C2CC2)cc1 do in these assays?
Ecoli rRNA inh: -11.1; MLL AF4-AF9 inh: -2.2; Wnt bcat act: -3.8; MITF act: 3.3

How did CCN(C(=O)CSc1nccn1C)c1cccc2ccccc12 do in these assays?
Ecoli rRNA inh: 6.8; MLL AF4-AF9 inh: 0.8; Wnt bcat act: 1.0; MITF act: -9.7; esBAF inh: -0.4

Results for CCOC(=O)c1c(C=O)c2sc(C)cc2n1C ?
Ecoli rRNA inh: 1.6; MLL AF4-AF9 inh: inconclusive; Wnt bcat act: 43.9*; MITF act: 23.8; esBAF inh: 5.5
